Data published in PubChem BioAssay.
Active and inactive are the calls of the source.

Columns and labels:
[1] = small molecules captured by biotinylated probe aFSTL3 – biochemical, small-molecule microarray, fluorescence 635/667, stem cell growth factor project, primary screen (AID 1064); conditions: higher = more signal;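 note: measures binding of the biotinylated anti-FSTL3 antibody to printed compounds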
[2] = binders from COS7 lysate, DM2A8 probe, primary screen, torsin A project, cell lysate, small-molecule microarray, fluorescence 635/667 (AID 1065); conditions: higher = more signal, COS7 lysate expressing mutant human TOR1A
[3] = small molecules captured by biotinylated probe aFGF2 – biochemical, small-molecule microarray, fluorescence 635/667, stem cell growth factor project, primary screen (AID 1067); conditions: higher = more signal;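 note: measures binding of biotinylated aFGF2 protein to printed compounds on slides; z-score merges feature fluorescence and signal-to-noise across triplicate slides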
[4] = small molecules captured by biotinylated probe aFGF10 – biochemical, small-molecule microarray, fluorescence 635/667, stem cell growth factor project, primary screen (AID 1071); conditions: higher = more signal;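 note: score merges 667 nm spot intensity and signal to noise from triplicate slides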
[5] = target: Neurogenic locus notch homolog protein 2 (Homo sapiens) (UniProt Q04721); assay: small molecules binding Notch2 protein – biochemical, small-molecule microarray, 635 nm fluorescence, stem cell growth factors, primary screen (AID 1073); conditions: higher = more signal
Chain of Neurogenic locus notch homolog protein 2 (Homo sapiens) (Q04721 whole entry, looked up, canonical isoform): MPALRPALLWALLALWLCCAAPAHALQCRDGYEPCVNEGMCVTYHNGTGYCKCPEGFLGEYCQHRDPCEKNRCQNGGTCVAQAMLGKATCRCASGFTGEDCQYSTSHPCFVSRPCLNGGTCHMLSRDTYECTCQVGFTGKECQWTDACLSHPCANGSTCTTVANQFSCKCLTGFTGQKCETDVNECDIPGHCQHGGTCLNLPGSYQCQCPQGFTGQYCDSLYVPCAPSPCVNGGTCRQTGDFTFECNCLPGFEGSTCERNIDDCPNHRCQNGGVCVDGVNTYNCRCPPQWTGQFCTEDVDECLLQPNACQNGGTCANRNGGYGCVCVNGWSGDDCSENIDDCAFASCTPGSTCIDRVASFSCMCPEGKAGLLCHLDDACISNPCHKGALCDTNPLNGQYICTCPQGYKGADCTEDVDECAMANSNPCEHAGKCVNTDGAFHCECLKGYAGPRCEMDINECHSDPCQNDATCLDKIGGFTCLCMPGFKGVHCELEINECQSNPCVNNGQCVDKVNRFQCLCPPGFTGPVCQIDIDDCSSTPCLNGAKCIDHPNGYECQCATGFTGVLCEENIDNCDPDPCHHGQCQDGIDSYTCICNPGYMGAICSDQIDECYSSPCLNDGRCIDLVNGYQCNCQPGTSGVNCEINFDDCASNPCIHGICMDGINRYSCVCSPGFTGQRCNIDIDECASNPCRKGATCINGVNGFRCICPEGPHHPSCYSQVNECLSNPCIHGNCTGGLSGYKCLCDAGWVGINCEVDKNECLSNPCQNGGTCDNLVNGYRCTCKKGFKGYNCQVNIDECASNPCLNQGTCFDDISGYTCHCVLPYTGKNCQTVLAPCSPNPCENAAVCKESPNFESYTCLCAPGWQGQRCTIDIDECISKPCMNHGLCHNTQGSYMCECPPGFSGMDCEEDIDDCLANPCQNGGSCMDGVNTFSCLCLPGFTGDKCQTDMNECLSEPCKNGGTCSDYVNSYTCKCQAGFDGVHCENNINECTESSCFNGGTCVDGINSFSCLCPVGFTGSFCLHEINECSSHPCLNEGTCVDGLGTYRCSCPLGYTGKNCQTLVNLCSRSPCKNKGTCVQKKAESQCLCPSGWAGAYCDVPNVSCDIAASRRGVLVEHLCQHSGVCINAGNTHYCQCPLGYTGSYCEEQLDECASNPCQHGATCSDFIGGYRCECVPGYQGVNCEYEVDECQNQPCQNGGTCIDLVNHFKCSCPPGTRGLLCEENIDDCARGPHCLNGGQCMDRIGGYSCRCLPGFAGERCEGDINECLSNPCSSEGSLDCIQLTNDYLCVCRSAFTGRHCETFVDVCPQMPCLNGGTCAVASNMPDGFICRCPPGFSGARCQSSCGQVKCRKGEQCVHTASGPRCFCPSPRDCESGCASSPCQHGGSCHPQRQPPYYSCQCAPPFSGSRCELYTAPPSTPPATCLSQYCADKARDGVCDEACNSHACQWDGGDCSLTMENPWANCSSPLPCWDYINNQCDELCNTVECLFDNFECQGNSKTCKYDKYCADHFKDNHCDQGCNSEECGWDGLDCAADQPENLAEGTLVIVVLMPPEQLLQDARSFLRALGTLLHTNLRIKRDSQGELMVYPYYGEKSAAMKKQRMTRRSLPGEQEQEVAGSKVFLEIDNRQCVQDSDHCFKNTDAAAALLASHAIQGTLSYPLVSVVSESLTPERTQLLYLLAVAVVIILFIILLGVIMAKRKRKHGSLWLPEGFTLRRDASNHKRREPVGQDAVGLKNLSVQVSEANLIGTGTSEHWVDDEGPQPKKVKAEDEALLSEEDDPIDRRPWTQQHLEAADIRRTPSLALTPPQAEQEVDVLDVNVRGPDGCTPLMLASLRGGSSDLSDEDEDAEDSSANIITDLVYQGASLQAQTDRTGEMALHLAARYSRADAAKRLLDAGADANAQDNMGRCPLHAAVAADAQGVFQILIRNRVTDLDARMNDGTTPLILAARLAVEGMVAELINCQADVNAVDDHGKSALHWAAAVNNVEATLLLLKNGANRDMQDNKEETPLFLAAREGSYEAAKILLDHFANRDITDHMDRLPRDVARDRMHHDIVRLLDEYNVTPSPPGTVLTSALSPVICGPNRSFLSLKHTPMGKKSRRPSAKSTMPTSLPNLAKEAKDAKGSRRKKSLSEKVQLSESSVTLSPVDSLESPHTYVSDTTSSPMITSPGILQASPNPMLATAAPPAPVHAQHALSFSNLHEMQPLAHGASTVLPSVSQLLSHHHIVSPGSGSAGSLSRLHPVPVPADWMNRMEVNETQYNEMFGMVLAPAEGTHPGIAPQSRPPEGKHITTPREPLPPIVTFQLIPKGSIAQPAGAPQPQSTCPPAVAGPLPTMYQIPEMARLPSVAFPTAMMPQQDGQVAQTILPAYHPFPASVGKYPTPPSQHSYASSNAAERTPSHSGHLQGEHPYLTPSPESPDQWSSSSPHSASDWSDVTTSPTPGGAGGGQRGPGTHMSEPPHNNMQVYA

[6] = target: Pro-neuregulin-1, membrane-bound isoform (Homo sapiens) (UniProt Q02297); assay: small molecules binding neuregulin-1 protein – biochemical, small-molecule microarray, fluorescence 635/667, psychiatric disease protein project, primary screen (AID 1075); conditions: NRG1 binding, 635 nm fluorescence, higher = more signal;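 note: score combines 667 nm spot fluorescence with signal to noise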
Chain of Pro-neuregulin-1, membrane-bound isoform (Homo sapiens) (Q02297 whole entry, looked up, the tested form may be a part, canonical isoform): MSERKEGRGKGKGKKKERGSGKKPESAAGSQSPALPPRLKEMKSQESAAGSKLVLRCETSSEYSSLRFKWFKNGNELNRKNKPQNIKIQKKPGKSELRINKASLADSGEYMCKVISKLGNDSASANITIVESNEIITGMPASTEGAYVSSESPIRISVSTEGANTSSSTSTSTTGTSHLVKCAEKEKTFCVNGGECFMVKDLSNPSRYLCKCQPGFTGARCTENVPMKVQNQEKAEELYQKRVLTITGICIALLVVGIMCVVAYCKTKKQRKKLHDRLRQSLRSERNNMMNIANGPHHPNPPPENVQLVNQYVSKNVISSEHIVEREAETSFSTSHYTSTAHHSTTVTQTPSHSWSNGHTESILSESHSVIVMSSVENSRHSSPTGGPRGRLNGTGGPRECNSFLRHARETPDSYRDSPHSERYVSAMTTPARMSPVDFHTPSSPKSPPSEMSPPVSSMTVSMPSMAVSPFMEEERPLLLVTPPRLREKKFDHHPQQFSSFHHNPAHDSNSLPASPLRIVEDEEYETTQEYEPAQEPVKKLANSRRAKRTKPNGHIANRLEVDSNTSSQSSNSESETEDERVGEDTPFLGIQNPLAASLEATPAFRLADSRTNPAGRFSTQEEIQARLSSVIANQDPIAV

[7] = system: Neuregulin-1 EGF-like domain; assay: small molecules binding NRG1 EGF domain – biochemical, small-molecule microarray, 635 nm fluorescence, primary screen (AID 1081); conditions: higher = more signal;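 note: binding of the protein to compounds printed on small-molecule microarray slides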
[8] = FRG1 expression reporter modulators in myotubes – cell-based, C2C12 myotubes, firefly/Renilla luciferase, luminescence, FRG1 inhibition for FSHD, primary screen (AID 1084); conditions: FRG1 promoter luciferase, higher = more signal, called active from +8 up or from −8 down
[9] = small molecules captured by biotinylated probe aFST – biochemical, small-molecule microarray, fluorescence 635/667, stem cell growth factor project, primary screen (AID 1086); conditions: higher = more signal;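 note: score merges 667 nm fluorescence with signal-to-noise of each printed compound spot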
[10] = binders of probe aHhip on microarray, primary screen, stem cell growth factor project, biochemical, small-molecule microarray, fluorescence 635/667 (AID 1087); conditions: higher = more signal;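 note: score merges spot fluorescence at 667nm with spot signal to noise ratio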
[11] = system: PRMT1 (protein arginine N-methyltransferase 1); assay: small molecules binding arginine methyltransferase PRMT1 – biochemical, small-molecule microarray, 635 nm fluorescence, primary screen (AID 1088); conditions: higher = more signal;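 note: binding of Prmt1 protein to compounds spotted on small-molecule microarray slides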
[12] = growth effects on S. cerevisiae YJM789 – YJM789 clinical isolate, OD600, 24 h, basal, primary screen (AID 1089); conditions: higher = more signal, called active from +8 up or from −8 down;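 note: growth of clinical yeast isolate S. cerevisiae YJM 789 seeded 1000 cells per well; test concentration not given here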
[13] = S. pombe growth modifiers, basal conditions – strain 972, OD600, 24 h, no modulator, primary screen (AID 1090);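 note: basal condition with compound alone and no growth modifier present; test concentration not given here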; conditions: S. pombe 972 growth, higher = more signal, called active from +8 up or from −8 down
[14] = budding yeast growth modifiers under rapamycin – strain BY4716, OD600, 96 h, primary screen (AID 1091); note: test concentration not given here; conditions: S. cerevisiae BY4716 + rapamycin, higher = more signal, called active from +8 up or from −8 down
[15] = target: Torsin-1A-interacting protein 2 (Homo sapiens) (UniProt Q8NFQ8); assay: small molecules binding lysate-expressed LULL1 – cell lysate, human LULL1 lysate, 635/667 nm fluorescence, primary screen (AID 1092); conditions: small-molecule microarray, hLULL1 lysate binding, 635 nm fluorescence; higher = more signal;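 note: probe is lysate of COS7 cells overexpressing human LULL1; score merges per-feature 667 nm fluorescence with signal-to-noise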
Chain of Torsin-1A-interacting protein 2 (Homo sapiens) (Q8NFQ8 whole entry, looked up): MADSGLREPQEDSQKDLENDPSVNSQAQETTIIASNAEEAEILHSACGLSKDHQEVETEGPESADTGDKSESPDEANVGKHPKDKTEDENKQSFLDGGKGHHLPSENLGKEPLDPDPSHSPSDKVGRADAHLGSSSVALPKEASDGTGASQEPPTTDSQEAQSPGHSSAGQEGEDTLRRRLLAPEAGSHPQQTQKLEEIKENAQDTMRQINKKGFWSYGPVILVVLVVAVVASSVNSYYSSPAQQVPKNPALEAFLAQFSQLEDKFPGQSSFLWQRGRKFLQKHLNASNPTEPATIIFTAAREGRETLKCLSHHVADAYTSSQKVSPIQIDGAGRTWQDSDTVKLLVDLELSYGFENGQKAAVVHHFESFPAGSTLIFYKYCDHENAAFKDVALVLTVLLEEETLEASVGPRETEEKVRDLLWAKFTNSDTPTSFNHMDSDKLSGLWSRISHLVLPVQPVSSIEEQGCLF

[16] = optical density change of DRC41 E. coli – strain DRC41, OD650, 24 h, E. coli filamentation project, primary screen (AID 1093);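 note: MC1000 strain lacking acrAB efflux and sulA so SOS filamentation is blocked; test concentration not given here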; conditions: E. coli DRC41 growth, higher = more signal, called active from +8 up or from −8 down
[17] = probe aLefty2 binding to arrayed compounds – biochemical, biotinylated probe, 635/667 nm fluorescence, primary screen (AID 1094); conditions: small-molecule microarray, higher = more signal;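 note: score merges spot fluorescence near 667 nm with spot signal-to-noise ratio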
[18] = system: Noggin (protein binding on small-molecule microarray); assay: small molecules binding Noggin protein – biochemical, 635/667 nm fluorescence, primary screen (AID 1095); conditions: 635 nm fluorescence, higher = more signal;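 note: score merges 667 nm feature fluorescence with signal to noise over triplicate slides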
[19] = target: Neurogenic locus notch homolog protein 3 (Homo sapiens) (UniProt Q9UM47); assay: small molecules binding NOTCH3 protein – biochemical, 635/667 nm fluorescence, primary screen (AID 1096); conditions: small-molecule microarray, 635 nm fluorescence, higher = more signal
[20] = probe aEGFR binding to arrayed compounds – biochemical, biotinylated probe, 635/667 nm fluorescence, primary screen (AID 1097); conditions: small-molecule microarray, higher = more signal;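 note: probe is a biotinylated anti-EGFR antibody binding compounds printed on slides; score combines fluorescence near 667 nm and signal to noise of each spot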

Row | Structure (SMILES) | composite z-score [1] | composite z-score [2] | composite z-score [3] | composite z-score [4] | composite z-score [5] | composite z-score [6] | composite z-score [7] | z-score [8] | composite z-score [9] | composite z-score [10] | composite z-score [11] | z-score [12] | z-score [13] | z-score [14] | composite z-score [15] | z-score [16] | composite z-score [17] | composite z-score [18] | composite z-score [19] | composite z-score [20]
1 | Cc1cc(C)cc(N2C(=O)CS(=O)(=O)C2c2cccc([N+](=O)[O-])c2)c1 (stereo not given) | 0.228 | 0.661 | 0.245 | 0.366 | 1.17 | 1.63 | 1.04 | -1.47 (inactive) | 1.18 | 1.53 | 1.13 | -0.703 (inactive) | -1.22 (inactive) | -0.522 (inactive) | 2.13 | -0.268 (inactive) | 0.788 | 0.0104 | 0.726 | 0.477
2 | COCCOC(=O)N1C(=O)[C@@]2(c3cc(C#Cc4ccc(OC)cc4)ccc31)[C@H](C(=O)N1CCN(c3ncccn3)CC1)[C@H]1C(=O)O[C@H](c3ccccc3)[C@H](c3ccccc3)N1[C@@H]2c1ccc(O)cc1 | 0.104 | 0.0053 | -0.144 | 0.464 | -0.202 | 0.169 | 0.542 | -1.3 (inactive) | 0.218 | -0.0994 | 0.344 | -1.94 (inactive) | -0.197 (inactive) | 0.872 (inactive) | 0.78 | 0.313 (inactive) | -0.247 | 0.587 | 0.213 | -0.0978
3 | C=CC(=C)C1=CCO[C@@H]1[C@H]1CCCN1S(=O)(=O)c1ccccc1[N+](=O)[O-] | -0.552 | 0.162 | -0.0716 | 0.138 | 1.07 | 0.832 | 1.01 | -0.788 (inactive) | 0.358 | -0.271 | 0.921 | -0.358 (inactive) | 0.131 (inactive) | -0.184 (inactive) | 0.86 | 0.301 (inactive) | -0.0416 | 0.35 | 1.11 | -0.115
4 | Cc1ccc(S[C@]2(C(=O)NCC(C)C)CC(=O)N(Cc3ccccc3)[C@@H]2c2ccc(CO)cc2I)cc1 | -0.0472 | 0.0315 | 0.0664 | 0.161 | 0.533 | 0.892 | 1.27 | -2.06 (inactive) | -0.325 | -0.0427 | 1.3 | -1.29 (inactive) | -0.927 (inactive) | 1.66 (inactive) | 2.55 | 0.0384 (inactive) | 0.124 | 0.8 | 0.905 | 0.0537
5 | COc1ccc(C(=O)Nc2cccc(CN3C(=O)[C@@]4(O[C@@H](CCn5cc(CCO)nn5)[C@H]([Si](C)(C)c5ccc(OC)cc5)[C@H]4C)c4ccccc43)c2)cc1 | -0.115 | 0.485 | -0.0381 | 0.205 | 1.12 | 1.08 | 1.11 | -3.09 (inactive) | 0.407 | -0.0994 | 1.55 | 1.65 (inactive) | -14 (active) | 0.984 (inactive) | 2.06 | -1.02 (inactive) | 0.0361 | 1.2 | 1.11 | 0.0511
6 | O=c1cccc(C=Cc2ccccc2)o1 | 0.236 | -0.609 | -0.144 | -0.0239 | -1.03 | -0.458 | -0.0882 | 0.242 (inactive) | -0.369 | -0.0994 | -0.127 | -0.411 (inactive) | -1.06 (inactive) | 1.14 (inactive) | -0.756 | 0.573 (inactive) | -0.214 | 0.104 | -1.13 | -0.142
7 | CN1C(=O)C2C=CC(C(O)c3ccccn3)N(Nc3ccccc3)C2C1=O (stereo not given) | -0.0437 | 1.11 | -0.0985 | 0.479 | 0.766 | 0.838 | 0.684 | 0.595 (inactive) | 0.113 | 0.176 | 0.949 | 0.826 (inactive) | 0.632 (inactive) | 1.23 (inactive) | 0.68 | -0.324 (inactive) | 0.0524 | 0.021 | 0.186 | -0.0746
8 | C=CCC(OC(C)=O)[C@@H]1[C@@H](N(Cc2cccc3ccccc23)C(=O)c2cccc3ccccc23)c2cc(OCCCO)ccc2N1C(=O)c1ccc2ccccc2n1 (stereo not given in full) | -0.218 | 0.215 | 0.0083 | 0.281 | -0.0258 | -0.0137 | -0.444 | -2.01 (inactive) | 0.0846 | 0.0826 | 0.346 | -1.03 (inactive) | 0.626 (inactive) | -0.964 (inactive) | 0.681 | -0.764 (inactive) | -0.0102 | 0.282 | -0.0176 | -0.0549
9 | C=CCC(OC(C)=O)[C@@H]1[C@@H](N(Cc2ccc(-c3ccccc3)cc2)C(=O)Cc2ccc(F)cc2)c2cc(OCCCO)ccc2N1C(=O)c1ccc2ccccc2n1 (stereo not given in full) | -0.12 | -0.0608 | 0.0198 | -0.372 | 0.0329 | 0.164 | -0.421 | -0.649 (inactive) | 0.167 | 0.0623 | -0.0414 | -0.583 (inactive) | -0.0387 (inactive) | -0.527 (inactive) | 0.208 | 1.47 (inactive) | -0.057 | -0.423 | -0.0833 | 0.44
10 | CCCNC(=O)[C@@H]1c2ccccc2C(=O)N(Cc2ccccc2)[C@H]1c1ccc(CO)cc1 | 0.0651 | -0.427 | -0.0861 | -0.533 | -0.195 | 1.09 | 1.11 | -1.14 (inactive) | -0.115 | 0.132 | 0.577 | 0.288 (inactive) | -0.45 (inactive) | 0.633 (inactive) | 2.12 | -1.04 (inactive) | 0.0553 | -0.344 | 0.0163 | -0.152
